This passage reports growth inhibition results from PubChem BioAssay (NCI).

The panel holds about 79,000 compounds, 15% with a hit somewhere; the sample as a whole holds those more often. A number with no mark means an inactive call. Calls of active or inactive are those of the source. No stated cut-off is given here; in the data, active means growth inhibition above about 70%; inactive means the rest.

Assay [1] in a line: NCI Yeast Anticancer Drug Screen. Data for the rad50 strain (AID 155).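 Further: 0% = growth of vehicle-only cultures of the same strain.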 Particulars: S. cerevisiae rad50 strain growth inhibition; at 50.0 µM; stronger effect = higher value. In outline: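 Inhibition values express reduced yeast growth in compound-treated cultures relative to vehicle-treated controls.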
Assay [2] is described as follows: NCI Yeast Anticancer Drug Screen. Data for the mec2-1 strain (AID 157). Particulars: S. cerevisiae mec2-1 strain, at 50.0 µM, stronger effect = higher value. The essentials: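 mec2-1 yeast strain, carrying an alteration in DNA damage repair or cell cycle control, was exposed to compounds; growth inhibition was measured relative to vehicle-treated controls.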
A short description of assay [3]: NCI Yeast Anticancer Drug Screen. Data for the sgs1 mgt1 strain (AID 161).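 Further: 0% = growth of cultures given vehicle only.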 Particulars: S. cerevisiae sgs1 mgt1 strain, at 50.0 µM, stronger effect = higher value. In outline: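 Percent growth inhibition was derived by comparing compound-exposed mutant yeast with vehicle-exposed cultures. The strain carries alterations in DNA damage repair.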
Assay [4] in a line: NCI Yeast Anticancer Drug Screen. Data for the cln2 rad14 strain (AID 165).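 Further: 0% = growth equal to vehicle treated cultures.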 The following applies: S. cerevisiae cln2 rad14 strain, at 50.0 µM, stronger effect = higher value. In outline: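 Yeast carrying cln2 and rad14 alterations (cell cycle control and DNA damage repair) were exposed to compounds. Growth inhibition was measured against vehicle-treated controls.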
A short description of assay [5]: NCI Yeast Anticancer Drug Screen. Data for the bub3 strain (AID 167). Particulars: S. cerevisiae bub3 mutant strain, at 50.0 µM, stronger effect = higher value. The essentials: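 Steps: expose the mutant yeast strain to compound; grow alongside vehicle-treated cultures; measure growth; express inhibition against the vehicle cultures.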
Assay [6] is described as follows: NCI Yeast Anticancer Drug Screen. Data for the mlh1 rad18 strain (AID 175). Particulars: S. cerevisiae mlh1 rad18 strain growth inhibition; at 50.0 µM; stronger effect = higher value. The essentials: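 Growth inhibition of the yeast strain was measured after compound exposure and expressed relative to vehicle-treated controls. The strain carries defined defects in DNA damage repair.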

As for `COC1OC(CO)C(O)C(OCc2ccccc2)C1OCc1ccccc1` (stereo unspecified), the growth inhibition was -4.35% in assay [1]; 0.5% in assay [2]; -5.35% in assay [3]; -10.3% in assay [4]; -7.4% in assay [5]; -19.3% in assay [6].
`O=C1c2ccccc2C(C(c2ccccc2)c2ccccc2)c2ccccc21`: the growth inhibition in assay [1] is -22%; in assay [2], -18.6%; in assay [3], -28.9%; in assay [4], 8.45%; in assay [5], 5.25%; in assay [6], -14%.
On to `O=C1c2cc3c(cc2CC12Cc1cc4c(cc1C2=O)CCCC4)CCCC3`, for which the growth inhibition was -42.1% in assay [1]; -14.2% in assay [2]; -22.3% in assay [3]; -16.8% in assay [4]; -4.25% in assay [5]; -37.1% in assay [6].
For `Cc1cc(C)c2ccc(NC(=O)CCC(=O)O)nc2n1`, the growth inhibition in assay [1] was -15.1%; in assay [2] it was -32.5%; in assay [3], 7.45%; in assay [4] it was 10.7%; in assay [5], -27.4%; in assay [6] it was -13.4%.
For the molecule `CC(=O)c1ccccc1NC(=O)C(=O)C(C(=O)c1ccc2ccccc2c1)C1OC(=O)c2ccccc21` (stereo unspecified), the growth inhibition was -3.15% in assay [1]; 3.45% in assay [2]; 11.4% in assay [3]; -44.2% in assay [4]; 4.85% in assay [5]; 8.25% in assay [6].
For the molecule `N#CC(C(=O)C(=O)Nc1cccc(C(F)(F)F)c1)c1cccc(Cl)c1` (stereo unspecified), the growth inhibition in assay [1] is 19.1%; in assay [2], 11.4%; in assay [3], 14.8%; in assay [4] it was 12.2%; in assay [5] it was 19.6%; in assay [6], 28.9%.
For `C=C(C)C1CC=C(C)[C@](O)(C2(O)C[C@H](C(=C)C)CC=C2C)C1` (stereo partly specified), the growth inhibition was -0.55% in assay [1]; 6.95% in assay [2]; 26.1% in assay [3]; 23.9% in assay [4]; 6.6% in assay [5]; 9.65% in assay [6].
Consider `CCCCC1(CC)COC2(CCCCC2)OC1`, for which the growth inhibition was 17.1% in assay [1]; 37% in assay [2]; 13.3% in assay [3]; -22.2% in assay [4]; 6.85% in assay [5]; 6.95% in assay [6].
Consider `NCCCc1c(-c2ccccc2)nc(N)[nH]c1=O`, for which the growth inhibition in assay [1] was -3.15%; in assay [2] it was -15%; in assay [3], -35.5%; in assay [4], -28.4%; in assay [5], -58%; in assay [6], -3.05%.
With `OC(c1ccccc1)(c1c2ccccc2cc2ccccc12)C1CCC1` (stereo unspecified), the growth inhibition in assay [1] is 16.8%; in assay [2] it was 20.1%; in assay [3] it was 0.9%; in assay [4], 9.75%; in assay [5], 13%; in assay [6], -5.65%.
On to `CN1C(=O)C(n2[nH]c(=O)n(-c3ccccc3)c2=O)C(=O)N(C)C1=O`, for which the growth inhibition in assay [1] is 11.8%; in assay [2], 12.7%; in assay [3], -6.55%; in assay [4], -23.1%; in assay [5] it was 16.9%; in assay [6] it was 22.9%.
As for `CN(C)C1=CC(=O)NC(c2ccccc2)C1` (stereo unspecified), the growth inhibition in assay [1] was -10.6%; in assay [2], -17.4%; in assay [3] it was -10.6%; in assay [4], -14.2%; in assay [5], -3.45%; in assay [6], -11.6%.
Turning to `Cc1cc2c(=O)cc(-c3ccccc3)oc2c(C(=O)O)c1C`, the growth inhibition in assay [1] was -12.7%; in assay [2] it was -8.55%; in assay [3], 14.8%; in assay [4], -19.7%; in assay [5], -4.65%; in assay [6], -10.4%.
With `CCCNc1ncnc2ncn(C)c12`, the growth inhibition in assay [1] is 12.4%; in assay [2], -1.6%; in assay [3], -12.9%; in assay [4], 5.05%; in assay [5] it was 7.35%; in assay [6], 0.35%.
`NC(=O)CC1CCCCC1`: the growth inhibition in assay [1] was 8.3%; in assay [2], -9%; in assay [3] it was -7.05%; in assay [4] it was 7.35%; in assay [5], 17.2%; in assay [6], -8.55%.
With `Cc1cc(=O)oc2ccccc12`, the growth inhibition in assay [1] was 8.8%; in assay [2] it was 0.6%; in assay [3] it was 10.9%; in assay [4], -3.1%; in assay [5], 4.6%; in assay [6] it was 1.55%.
For `CCSCCNC(=O)NS(=O)(=O)c1ccc(C)cc1`, the growth inhibition in assay [1] was 4.85%; in assay [2], -0.75%; in assay [3], -6.45%; in assay [4] it was 1.55%; in assay [5], -11.4%; in assay [6], 14%.
For the molecule `O=C1CCCc2ccccc21`, the growth inhibition was -2.35% in assay [1]; -11.3% in assay [2]; -29.9% in assay [3]; -30.3% in assay [4]; -14% in assay [5]; 1% in assay [6].
Turning to `O=C(O)CCCc1ccc2sc3ccccc3c2c1`, the growth inhibition is 47.4% in assay [1]; 32.6% in assay [2]; 27.6% in assay [3]; 50.5% in assay [4]; 24.9% in assay [5]; 76.8% (active) in assay [6].
As to `CCC(C)c1cc(CN(C)C)cc(C(C)CC)c1O` (stereo unspecified), the growth inhibition is 13.1% in assay [1]; 1.1% in assay [2]; 16.4% in assay [3]; 13.8% in assay [4]; 3.2% in assay [5]; 9.05% in assay [6].
For the molecule `C=CCOC(=O)C(C)OC(=O)OCC` (stereo unspecified), the growth inhibition is 9.2% in assay [1]; 10.7% in assay [2]; 6.85% in assay [3]; 8.1% in assay [4]; -2.1% in assay [5]; 7.15% in assay [6].
